Screening data: PubChem BioAssay, National Center for Advancing Translational Sciences (NCATS)
RE007 growth inh – less growth of the S. pombe RE007 Vpr strain. S. pombe RE007 Vpr strain, BacTiter-Glo ATP luminescence, 24 h. Potency, µM (highest dose often 92.2 µM), actives largely listed as inhibitors. 0.21% of 360,000 active; active = well fitted falling curve with a large enough effect; inconclusive = small, poorly fitted or top-dose-only effect; inactive = no such curve, though single readings can be large or run the other way; also: nearly all actives have a fitted effect of over 50% in size
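Fission yeast RE007 carrying one integrated HIV-1 vpr copy, seeded at OD 0.01 in PMG+AL medium with 23 nL pinned compound. Grown 24 h at 30 degrees; viability read by BacTiter-Glo luminescence after 5 min.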
Sm TGR inh – S. mansoni TGR enzyme inhibition. purified TGR, DTNB reduction, TNB absorbance 405 nm. Potency, µM (top dose mostly 114 µM), hits mostly inhibitors. 3% of 360,000 active. AID 485364; also: nearly all actives have a fitted effect of over 60% in size
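TGR 20 nM + NADPH 100 uM (dispensed conc.), cpd preinc 15 min RT; start with NADPH (500 uM addition) then DTNB (15 mM addition). Kinetic TNB absorbance, 405 nm filter. Four-parameter Hill fit across titration.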
LmPK inhibitor – inhibitors of Leishmania mexicana pyruvate kinase; Q27686; purified LmPK, Kinase-Glo ATP luminescence, 1 h; Potency, µM (top dose mostly 57.5 µM), hits mostly inhibitors; 0.37% of 290,000 active; AID 1721
Target sequence (Q27686 whole entry, looked up): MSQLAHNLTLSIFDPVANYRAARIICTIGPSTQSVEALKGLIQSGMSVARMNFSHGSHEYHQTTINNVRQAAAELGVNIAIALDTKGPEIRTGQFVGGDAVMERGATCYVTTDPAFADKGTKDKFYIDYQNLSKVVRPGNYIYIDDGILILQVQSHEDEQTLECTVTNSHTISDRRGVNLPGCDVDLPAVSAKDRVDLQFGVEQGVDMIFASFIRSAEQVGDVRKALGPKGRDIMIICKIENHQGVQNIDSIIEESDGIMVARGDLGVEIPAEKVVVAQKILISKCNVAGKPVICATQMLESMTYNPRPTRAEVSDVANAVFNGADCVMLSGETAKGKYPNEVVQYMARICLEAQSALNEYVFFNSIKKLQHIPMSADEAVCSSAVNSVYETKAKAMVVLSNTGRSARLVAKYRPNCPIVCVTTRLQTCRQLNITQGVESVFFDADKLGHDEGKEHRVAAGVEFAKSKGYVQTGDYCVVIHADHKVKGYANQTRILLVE
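ATP generated from ADP (0.1 mM) and PEP (0.5 mM) by 0.1 nM LmPK over 1 h at room temperature (pH 7.2 imidazole buffer) was detected by coupled luciferase luminescence. Values were normalized to uninhibited and no-enzyme wells.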
TbPYK inhibitor – blocks Trypanosoma brucei pyruvate kinase | Q57TT1 | TbPYK enzyme, Kinase-Glo Plus ATP luminescence, 45 min | Potency, µM (series often up to 76.8 µM), hits mostly inhibitors | 0.12% of 410,000 active | AID 624173; also: nearly all actives have a fitted effect of over 50% in size
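Assay buffer: 50 mM TEA pH 7.2, 100 mM KCl, 10 mM MgCl2, 0.05% BSA, 0.01% Tween-20. Pyruvate kinase from T. brucei plus substrate met compound, then ADP (130 uM final). Luminescence was read post 45 min RT.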
A number is an active result; n = inactive; u = inconclusive; x = no result shown; [ ] = remark or other dose. In the library only some 3% were active in any assay of this set; here they are far more common. Unless noted, calls follow the shape of the dose curve; as a rule, active = well fitted curve in the direction sought with a large enough effect; inconclusive = small, poorly fitted or top-dose-only effect, or another doubt; inactive = no such curve, though single readings can be large; an effect the other way counts as inactive or inconclusive.

SMILES	RE007 growth inh	Sm TGR inh	LmPK inhibitor	TbPYK inhibitor
O=C1/C(=C/c2cccnc2)CC/C1=C\c1cccnc1	n	n	n[11.5 µM]	n
Clc1ccccc1CN1CCN(/N=C/C=C/c2ccco2)CC1	n	16µM	n	n
COCCn1nnnc1C(c1cc2cc(C)ccc2[nH]c1=O)N1CCCCCC1 (stereo not given)	n	u	n	n
Fc1ccccc1C1c2[nH]c3ccccc3c2CCN1CCCn1cccn1 (stereo not given)	n	u	n	n
CCOC(=O)C1=C(C)NC2=C(C(=O)c3ccccc32)C1c1ccc([N+](=O)[O-])o1 (stereo not given)	n	n	n	n
O=C(NCc1cccnc1)c1ccc(-c2cc(Cl)ccc2Cl)o1	n	40µM	n	n
Cc1ccnc(NC(c2ccccc2O)c2oc(CO)cc(=O)c2O)c1 (stereo not given)	n	1.8µM	n	n
COCCn1nnnc1C(c1cc2cc(C)cc(C)c2[nH]c1=O)N1CCN(c2ccccc2F)CC1 (stereo not given)	n	40µM	n	n
CCOP(=O)(Cc1ccc(C(C)(C)CC(C)=O)o1)OCC	n	15.8µM	n	n
COc1ccc(-n2nnnc2SCC(=O)NCc2ccco2)cc1OC	n	n	n	n
COc1ccccc1C(=O)Nc1ccc(C(=O)OCc2cc(=O)n3ccsc3n2)cc1	x	n	x	n
CCOc1ccc(C(=O)N2CCN(Cc3cc(=O)n4nc(-c5ccccc5Cl)sc4n3)CC2)cc1	x	n	x	n
S=C(NCc1cccnc1)Nc1cccc(Cl)c1	n	32µM	n	n
CCCOC1(NC(=O)c2ccccc2)C(C)=CC(=O)C=C1C	n	22.4µM	n	n
CCOC(=O)C(=Cc1ccc(N(C)C)cc1)C(=O)c1ccccc1	n	x	x	n
CC(O)CN1C(=O)C(CC(=O)Nc2ccc(Cl)cc2)SC1=Nc1ccccc1 (stereo not given)	u	18µM	n	n
COc1ccccc1C(=O)COC(=O)Cc1n[nH]c(=O)c2ccccc12	n	n	x	n
Cc1cc(C(=O)CN2CCCCC2)c(C)n1-c1ccc(F)cc1	n	n	n	n
COC(=O)c1ccc(C(=O)OC)c(NC(=O)Oc2ccccc2)c1	n	n	n	n
CCCCS(=O)(=O)c1oc(-c2cccs2)nc1S(=O)(=O)c1ccc(F)cc1	x	1.58µM	x	n
CCCc1nc2sc3c(SCC(=O)NCc4ccco4)ncnc3c2c2c1CCC2	n	15.8µM	n	n
CC1=C(C)/C(=N\OS(=O)(=O)c2ccc(C)cc2)C=CC1=O	15.8µM	7.94µM	n	n
COc1ccc(C(C)=O)cc1COC(=O)Cc1n[nH]c(=O)c2ccccc12	n	17.8µM	n	n
O=C(CN(Cc1ccco1)C(=O)Cn1nnc(-c2cccs2)n1)NCc1ccccc1	n	17.8µM	n	n
Cc1ccc(NC(=O)/C=C/c2ccccc2)c(Br)c1	x	n	x	n
SMILES	RE007 growth inh	Sm TGR inh	LmPK inhibitor	TbPYK inhibitor
Cc1cnc(Nc2ccc(F)cc2Cl)nc1-c1c[nH]c(C(=O)N[C@H](CO)c2cccc(Cl)c2)c1	x	x	x	n
CCN1/C(=C/c2ccc3cc(C)ccc3[n+]2CC)Sc2ccc3sccc3c21	n	x	x	u
CC1CCN(c2ccc(-c3nc(C(C)C)no3)cc2[N+](=O)[O-])CC1	x	n	x	n
COc1ccc(Cl)cc1NC(=S)NCc1cccnc1	n	13µM	n	n
COc1ccccc1-n1c(CCn2nc(C)c(Br)c2C)n[nH]c1=S	n	n	u	3.55µM
CCOC(=O)c1ccc(N2C(=O)CC(NC3CCN(C(=O)c4ccc(F)cc4)CC3)C2=O)cc1 (stereo not given)	n	50.1µM	n	n
CCOc1ccc(C(=O)NCC(c2ccco2)S(=O)(=O)c2cccs2)cc1 (stereo not given)	x	5.62µM	x	n
O=S(=O)(c1ccc(Br)cc1)c1cnc2ccccc2n1	n	14.1µM	n	n
COC(=O)c1c(NC(=O)C(Cl)Cl)sc2c1C(C(=O)OC)CC2 (stereo not given)	n	n	n	n
CCN1CCOC(=O)C1CC(=O)Nc1ccc(C)c(Cl)c1 (stereo not given)	x	11.2µM	x	n
COc1nc(C)cnc1NS(=O)(=O)c1cccnc1-c1ccc(-c2nnco2)cc1	x	x	x	n
CC(=O)c1c(C)oc2ccc(N(C(C)=O)S(=O)(=O)c3ccc(Cl)c([N+](=O)[O-])c3)cc12	n	2.2µM	n	n
Cn1cccc1/C=N/n1c(-c2ccc(C(C)(C)C)cc2)n[nH]c1=S	n	n	20µM	u
Cc1ccc(C)c(NC(=O)c2cc(=O)c3cc(C)cc(C)c3o2)c1	x	u	x	n
CCC[C@H]1C[C@H](C(=O)NC(C(C)Cl)C2O[C@@H](SC)C(OP(=O)(O)O)[C@@H](O)[C@@H]2O)N(C)C1 (stereo not given in full)	x	x	x	n
Cc1cccc(N(Cc2cc3ccccc3[nH]c2=O)C(=O)c2ccco2)c1C	n	n	n	n
CN(C)C(=O)CCSC(SCCC(=O)O)c1cccc(/C=C/c2ccc3ccc(Cl)cc3n2)c1 (stereo not given)	x	x	x	n
O=c1c(C(c2ccc(F)cc2)c2c(O)nc3n(c2=O)CCS3)c(O)nc2n1CCS2	n	0.79µM	n	n
